Test results from PubChem BioAssay AID1159580 (chemical genetic matrix, 2015).
The whole screen tested about 5,500 compounds, of which about 2,000 (36%) were called active. Roughly 18% stayed inconclusive and do not appear here. Cut-off read from the data, not from the text of the source: active = normalized growth mostly below about 0.91 (no sharp cut-off); inconclusive = no clear call, values can overlap the other calls; inactive = mostly above about 0.92. This is one part of the list.

Experiment: chemical genetic growth profiling, strain panel (AID 1159580);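 note: tested at 20 µM; growth read once vehicle control cultures reached saturation at 30 °C; 1 = growth at the plate median or of vehicle wells; lower values mean less growth of the strain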
Details: growth OD

Measured: normalized growth

Cc1ccc(C(C)C)c(O)c1C(=O)O
inactive: S. cerevisiae deletion strains, locus YAL013W, strain DEP1, stronger effect = lower value 0.993 | S. cerevisiae deletion strains, locus YBR021W, strain FUR4, stronger effect = lower value 0.912 | S. cerevisiae deletion strains, locus YBR229C, strain ROT2, stronger effect = lower value 0.986 | S. cerevisiae deletion strains, locus YCL029C, strain bik1, stronger effect = lower value 0.951 | S. cerevisiae deletion strains, locus YDL035C, strain GPR1, stronger effect = lower value 0.997 | S. cerevisiae deletion strains, locus YDL074C, strain BRE1, stronger effect = lower value 0.998 | S. cerevisiae deletion strains, locus YDL101C, strain DUN1, stronger effect = lower value 0.999 | S. cerevisiae deletion strains, locus YDL134C, strain PPH21, stronger effect = lower value 0.998 | S. cerevisiae deletion strains, locus YDL192W, strain arf1, stronger effect = lower value 0.95 | S. cerevisiae deletion strains, locus YDR101C, strain arx1, stronger effect = lower value 0.971 | S. cerevisiae deletion strains, locus YDR162C, strain NBP2, stronger effect = lower value 0.977 | S. cerevisiae deletion strains, locus YDR318W, strain mcm21, stronger effect = lower value 0.96 | S. cerevisiae deletion strains, locus YDR388W, stronger effect = lower value 0.935 | S. cerevisiae deletion strains, locus YDR502C, strain sam2, stronger effect = lower value 0.957 | S. cerevisiae deletion strains, locus YEL061C, strain CIN8, stronger effect = lower value 0.981 | S. cerevisiae deletion strains, locus YER110C, stronger effect = lower value 0.959 | S. cerevisiae deletion strains, locus YER167W, strain BCK2, stronger effect = lower value 0.973 | S. cerevisiae deletion strains, locus YGL086W, strain mad1, stronger effect = lower value 0.975 | S. cerevisiae deletion strains, locus YGL248W, strain PDE1, stronger effect = lower value 0.995 | S. cerevisiae deletion strains, locus YGR078C, strain PAC10, stronger effect = lower value 1 | S. cerevisiae deletion strains, locus YGR135W, strain pre9, stronger effect = lower value 0.975 | S. cerevisiae deletion strains, locus YGR252W, strain gcn5, stronger effect = lower value 0.919 | S. cerevisiae deletion strains, locus YHR030C, strain SLT2, stronger effect = lower value 0.97 | S. cerevisiae deletion strains, locus YHR079C, strain IRE1 (second series), stronger effect = lower value 0.936 | S. cerevisiae deletion strains, locus YHR129C, strain ARP1, stronger effect = lower value 0.965 | S. cerevisiae deletion strains, locus YHR200W, strain rpn10, stronger effect = lower value 0.945 | S. cerevisiae deletion strains, locus YIL066C, strain RNR3, stronger effect = lower value 1.01 | S. cerevisiae deletion strains, locus YIL073C, strain SPO22, stronger effect = lower value 1 | S. cerevisiae deletion strains, locus YIR030C, strain dcg1, stronger effect = lower value 0.949 | S. cerevisiae deletion strains, locus YJL095W, strain BCK1, stronger effect = lower value 0.992 | S. cerevisiae deletion strains, locus YJL134W, strain LCB3, stronger effect = lower value 0.955 | S. cerevisiae deletion strains, locus YJL187C, strain SWE1 (second series), stronger effect = lower value 1.01 | S. cerevisiae deletion strains, locus YJR043C, strain POL32, stronger effect = lower value 0.981 | S. cerevisiae deletion strains, locus YJR075W, strain HOC1, stronger effect = lower value 0.998 | S. cerevisiae deletion strains, locus YKL009W, strain mrt4, stronger effect = lower value 0.897 | S. cerevisiae deletion strains, locus YKL190W, strain CNB1, stronger effect = lower value 0.987 | S. cerevisiae deletion strains, locus YKR001C, strain vps1, stronger effect = lower value 0.917 | S. cerevisiae deletion strains, locus YLR039C, strain RIC1, stronger effect = lower value 0.943 | S. cerevisiae deletion strains, locus YLR058C, strain SHM2, stronger effect = lower value 0.995 | S. cerevisiae deletion strains, locus YLR262C, strain YPT6, stronger effect = lower value 0.986 | S. cerevisiae deletion strains, locus YLR268W, strain sec22, stronger effect = lower value 0.96 | S. cerevisiae deletion strains, locus YLR330W, strain CHS5, stronger effect = lower value 0.947 | S. cerevisiae deletion strains, locus YLR342W, strain FKS1 (second series), stronger effect = lower value 0.973 | S. cerevisiae deletion strains, locus YLR371W, strain rom2, stronger effect = lower value 0.94 | S. cerevisiae deletion strains, locus YLR418C, strain cdc73, stronger effect = lower value 0.946 | S. cerevisiae deletion strains, locus YML016C, strain PPZ1, stronger effect = lower value 0.977 | S. cerevisiae deletion strains, locus YML032C, strain rad52, stronger effect = lower value 0.959 | S. cerevisiae deletion strains, locus YMR078C, strain ctf18, stronger effect = lower value 0.916 | S. cerevisiae deletion strains, locus YMR223W, strain ubp8, stronger effect = lower value 0.972 | S. cerevisiae deletion strains, locus YMR263W, strain SAP30, stronger effect = lower value 0.989 | S. cerevisiae deletion strains, locus YMR307W, strain GAS1, stronger effect = lower value 0.967 | S. cerevisiae deletion strains, locus YNL067W, strain RPL9B, stronger effect = lower value 0.997 | S. cerevisiae deletion strains, locus YNL128W, strain TEP1, stronger effect = lower value 1.01 | S. cerevisiae deletion strains, locus YNL233W, strain BNI4, stronger effect = lower value 0.993 | S. cerevisiae deletion strains, locus YNL307C, strain MCK1, stronger effect = lower value 0.928 | S. cerevisiae deletion strains, locus YNR052C, strain pop2, stronger effect = lower value 0.951 | S. cerevisiae deletion strains, locus YOL006C, strain TOP1, stronger effect = lower value 0.977 | S. cerevisiae deletion strains, locus YOL012C, strain htz1 1.59 | S. cerevisiae deletion strains, locus YOL147C, strain pex11, stronger effect = lower value 0.937 | S. cerevisiae deletion strains, locus YOR061W, strain CKA2, stronger effect = lower value 0.989 | S. cerevisiae deletion strains, locus YOR069W, strain VPS5, stronger effect = lower value 0.974 | S. cerevisiae deletion strains, locus YOR136W, strain idh2, stronger effect = lower value 0.979 | S. cerevisiae deletion strains, locus YOR184W, strain ser1, stronger effect = lower value 0.962 | S. cerevisiae deletion strains, locus YOR316C, strain cot1, stronger effect = lower value 0.93 | S. cerevisiae deletion strains, locus YPL241C, strain CIN2, stronger effect = lower value 0.971 | S. cerevisiae deletion strains, locus YPR167C, strain met16, stronger effect = lower value 0.936 | S. cerevisiae deletion strains, strain wtn01, stronger effect = lower value 0.955 | S. cerevisiae strains, strain wild type, stronger effect = lower value 0.988
active: S. cerevisiae deletion strains, locus YDL185W, strain tfp1, stronger effect = lower value 0.784 | S. cerevisiae deletion strains, locus YER155C, strain BEM2, stronger effect = lower value 0.914 | S. cerevisiae deletion strains, locus YGL078C, strain dbp3, stronger effect = lower value 0.859 | S. cerevisiae deletion strains, locus YHR094C, strain hxt1, stronger effect = lower value 0.923 | S. cerevisiae deletion strains, locus YIL125W, strain kgd1, stronger effect = lower value 0.808 | S. cerevisiae deletion strains, locus YJL168C, strain set2, stronger effect = lower value 0.921 | S. cerevisiae deletion strains, locus YKL068W, stronger effect = lower value 0.82 | S. cerevisiae deletion strains, locus YKL085W, strain MDH1 (second series), stronger effect = lower value 0.83 | S. cerevisiae deletion strains, locus YKL085W, strain MDH1, stronger effect = lower value 0.83 | S. cerevisiae deletion strains, locus YLR102C, strain apc9, stronger effect = lower value 0.918 | S. cerevisiae deletion strains, locus YML124C, strain tub3, stronger effect = lower value 0.929 | S. cerevisiae deletion strains, locus YNL250W, strain rad50, stronger effect = lower value 0.848 | S. cerevisiae deletion strains, locus YNL271C, strain bni1, stronger effect = lower value 0.831 | S. cerevisiae deletion strains, locus YNL298W, strain CLA4, stronger effect = lower value 0.842 | S. cerevisiae deletion strains, locus YOR144C, strain elg1, stronger effect = lower value 0.928 | S. cerevisiae deletion strains, locus YPR119W, strain clb2, stronger effect = lower value 0.918 | S. cerevisiae deletion strains, locus YPR141C, strain kar3, stronger effect = lower value 0.797 | S. cerevisiae deletion strains, locus YPR163C, strain tif3, stronger effect = lower value 0.908
